Assay results taken from PubChem BioAssay (Tox21).
Inconclusive results are not listed. Active and inactive are the calls of the source. Unless noted, calls follow the shape of the dose curve; as a rule, active = well fitted curve in the direction sought with a large enough effect in the repeat runs; inconclusive = weak or mixed curves; inactive = no such curve, though single readings can be large; an effect the other way counts as inactive or inconclusive.

Assays:
[1] = qHTS assay to identify small molecule agonists of the sonic hedgehog signaling (Shh) pathway (AID 1259368; calls by dose curve;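 also: NIH/3T3-derived 3T3Gli1-Luc cells carrying a stable Gli1-driven firefly luciferase reporter; series mostly up to about 92 µM; nearly all actives have a fitted effect of over 15% in size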)
In short: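 Hedgehog pathway agonism scored by increased firefly luciferase luminescence in 3T3Gli1-Luc cells treated 24 hr at 37 C; detection used a 30 min room-temperature reagent incubation.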

[2] = qHTS assay to identify small molecule antagonists of the sonic hedgehog signaling (Shh) pathway (AID 1259369; calls by dose curve; also: nearly all actives have a fitted effect of over 45% in size; also: potency is read from the fitted curve at half-maximal effect)
In short: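 NIH/3T3 stable Gli1-Luc clone, 2,000 cells/well, 4hr settle; cpd + conditioned medium 24hr; Luc reagent 30min RT; luminescence.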

[3] = target: Estrogen receptor beta (Homo sapiens) (UniProt Q92731); assay: qHTS assay to identify small molecule agonists of the estrogen receptor beta (ER-beta) signaling pathway (AID 1259377; active = well fitted activation curve with a large enough effect in the signal ratio in the repeat runs, not every such curve was filed as active; the % refers to the signal ratio)
In short: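 qHTS in ER-beta-UAS-bla HEK293T cells: 6 hr settling, then 16 hr compound at 37C, then LiveBLAzer substrate 2 h at RT before fluorescence reading.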

[4] = qHTS assay to identify small molecule agonists of the androgen receptor (AR) signaling pathway in the presence of an antagonist - cell viability counter screen (AID 1259379);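 also: MDA-kb2 human breast cancer cells carrying an MMTV luciferase reporter; series mostly up to about 92 µM; nearly all actives have a fitted effect of over 25% in size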
In short: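 MDA-kb2 viability measured by CellTiter-Fluor fluorescence in the same wells as the luciferase signal; nilutamide 3.0uM final; 15-point compound titration; 16 hr at 37C.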

[5] = target: Estrogen receptor (Homo sapiens) (UniProt P03372); assay: qHTS assay to identify small molecule agonists of the estrogen receptor alpha (ER-alpha) signaling pathway in the presence of an antagonist (AID 1259383; calls by dose curve; also: top concentration of the series differs between compounds; nearly all actives have a fitted effect of over 15% in size)
In short: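 Quantitative HTS confirmation: compounds titrated at 15 concentrations onto estrogen-deprived VM7Luc4E2 cells carrying a four-ERE luciferase construct, with ICI-182,780 present at 10.0nM final. Signal is luminescence after 22hr exposure.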

[6] = qHTS assay to identify small molecule agonists or antagonists of the thyroid stimulating hormone receptor (TSHR) signaling pathway - wild type cell line counter screen (AID 1259384; calls by dose curve)
In short: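 Wild-type Hek293 cells, 800/well, 18 h at 37C, then compound with Ro20-1724 for 30 min RT. cAMP by HTRF (cAMP-d2/anti-cAMP cryptate), 1 h RT, fluorescence read. 15 concentrations, triplicates.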

[7] = target: Thyrotropin receptor (Homo sapiens) (UniProt P16473); assay: qHTS assay to identify small molecule antagonists of the thyroid stimulating hormone receptor (TSHR) signaling pathway (AID 1259385; calls by dose curve; also: nearly all actives have a fitted effect of over 20% in size)
In short: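 TSHR-HEK293 cells (800/well) plated 18 h, then compounds with Ro20-1724 and TSH at 1.5 ng/mL final, 30 min at room temperature. cAMP quantified by HTRF (cAMP-d2/anti-cAMP-cryptate, 1 h); 15 concentrations in triplicate.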

[8] = qHTS assay to identify small molecule agonists of the estrogen receptor alpha (ER-alpha) signaling pathway in the presence of an antagonist - cell viability counter screen (AID 1259386);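 also: series mostly up to about 92 µM; cells exposed to compounds for 22 h at 37 °C before the viability read; nearly all actives have a fitted effect of over 30% in size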
In short: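 The test measures whether compounds kill ER-alpha reporter cells (VM7Luc4E2) under antagonist co-treatment (ICI-182,780, 10.0nM). Fluorescence from CellTiter-Fluor is read after a 22hr exposure.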

[9] = target: Progesterone receptor (Homo sapiens) (UniProt P06401); assay: qHTS assay to identify small molecule antagonists of the progesterone receptor (PR) signaling pathway (AID 1346795; active = well fitted inhibition curve with a large enough effect in the signal ratio in the repeat runs, not every such curve was filed as active; the % refers to the signal ratio)
In short: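 Fluorescence intensity measured 2 hr after adding beta-lactamase FRET substrate to PR-UAS-bla HEK293T cells that had been co-treated 16 hr with compound and 1 nM R5020 (final concentration) in 2% charcoal-stripped FBS.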

[10] = qHTS assay to identify small molecule agonists of the progesterone receptor (PR) signaling pathway - cell viability counter screen (AID 1346799; calls by dose curve; also: nearly all actives have a fitted effect of over 45% in size; also: potency is read from the fitted curve at half-maximal effect)
In short: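 In parallel with the beta-lactamase readout, cytotoxicity toward PR-UAS-bla HEK293T cells was measured by CellTiter-Glo luminescence following 16 hr compound incubation in 2% charcoal-stripped FBS medium.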

[11] = qHTS assay to identify small molecule antagonists of the TGF-beta/Smad signaling pathway - cell viability counter screen (AID 1346824); also: nearly all actives have a fitted effect of over 50% in size
In short: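 SBE-bla HEK 293T cells, incubated overnight, then compound plus 0.25 ng/mL TGF-beta1 (stock added) for 5 hr at 37 C. Viability was read in the same wells by CellTiter-Glo luminescence after 30 min at room temperature.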

[12] = qHTS assay to identify small molecule agonists of the TGF-beta/Smad signaling pathway - cell viability counter screen (AID 1346829); also: top concentration of the series differs between compounds; nearly all actives have a fitted effect of over 45% in size
In short: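 After overnight seating at 37 C and 5% CO2, reporter cells got compounds for 5 hr and FRET substrate for 2 hr; cell viability then came from CellTiter-Glo luminescence.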

[13] = qHTS assay to identify small molecule agonists of the TGF-beta/Smad signaling pathway (AID 1346859; active = well fitted activation curve with a large enough effect in the signal ratio in the repeat runs, not every such curve was filed as active; the % refers to the signal ratio; also: series mostly up to about 77 µM)
In short: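 After overnight seeding, SBE-bla HEK 293T cells are dosed with compounds in DMSO and kept 5 hr at 37 C, 5% CO2. LiveBLAzer-type FRET substrate is then applied for 2 hr at room temperature.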

[14] = target: Estrogen receptor beta (Homo sapiens) (UniProt Q92731); assay: qHTS assay to identify small molecule antagonists of the estrogen receptor beta (ER-beta) signaling pathway (AID 1259378; active = well fitted inhibition curve with a large enough effect in the signal ratio in the repeat runs, not every such curve was filed as active; the % refers to the signal ratio)
In short: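 ER-beta-UAS-bla HEK293T cells in 2% charcoal-stripped FBS medium treated with compound plus 1nM final 17-beta-estradiol for 16 hr at 37C. Beta-lactamase reporter read by FRET substrate fluorescence after 2 hours at room temperature.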

[15] = qHTS assay to identify small molecule antagonists of the estrogen receptor beta (ER-beta) signaling pathway - cell viability counter screen (AID 1259382); also: series mostly up to about 92 µM; nearly all actives have a fitted effect of over 55% in size
In short: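 Readout: luminescence, CellTiter-Glo, same wells as bla assay. System: ER-beta-UAS-bla GripTite HEK293T, 2% charcoal-stripped FBS. Exposure: compounds plus 1nM 17-beta-estradiol, 16 hr, 37C.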

[16] = target: Progesterone receptor (Homo sapiens) (UniProt P06401); assay: qHTS assay to identify small molecule agonists of the progesterone receptor (PR) signaling pathway (AID 1346784; calls by dose curve; also: nearly all actives have a fitted effect of over 30% in size)
In short: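 Fluorescence from LiveBLAzer B/G FRET substrate cleavage (2 hr, RT) reported PR activation in PR-UAS-bla HEK 293T cells treated 16 hr at 37C/5% CO2 with compounds; medium contained 2% charcoal-stripped FBS.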

[17] = qHTS assay to identify small molecule antagonists of the progesterone receptor (PR) signaling pathway - cell viability counter screen (AID 1346798); also: series mostly up to about 92 µM; nearly all actives have a fitted effect of over 50% in size
In short: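 CellTiter-Glo luminescence; PR-UAS-bla HEK293T, 3,000 cells/well; compound + R5020, 16 hr, 37C/5% CO2; 30 min RT before read.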

[18] = target: Thyrotropin-releasing hormone receptor (Homo sapiens) (UniProt P34981); assay: qHTS assay to identify small molecule antagonists of the thyrotropin-releasing hormone receptor (TRHR) signaling pathway (AID 1346877; active = well fitted inhibition curve with a large enough effect in the repeat runs, not every such curve was filed as active; also: series mostly up to about 51 µM)
In short: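 Overnight-plated (18 h, 37 °C) HEK293 cells expressing TRHR were dye-loaded 2 h, treated with compound, then stimulated with TRH at 1 nM final. Fluorescence intensity was captured every second for 3 min.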

[19] = qHTS assay to identify small molecule agonists of the estrogen receptor beta (ER-beta) signaling pathway - cell viability counter screen (AID 1259380); also: nearly all actives have a fitted effect of over 30% in size
In short: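 Measured: luminescence from CellTiter-Glo after 30 min at room temperature, added to wells already read for the LiveBLAzer FRET reporter (2 hr substrate); ER-beta-UAS-bla HEK293T cells had 16 hr compound treatment at 37C, 5% CO2.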

[20] = target: Androgen receptor (Homo sapiens) (UniProt P10275); assay: qHTS assay to identify small molecule agonists of the androgen receptor (AR) signaling pathway in the presence of an antagonist (AID 1259381; calls by dose curve; also: nearly all actives have a fitted effect of over 15% in size)
In short: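 Luminescent ONE-Glo read, 30min at room temperature, follows 16hr compound exposure (15 concentrations) of MDA-kb2 cells at 37C, 0% CO2, with nilutamide added at 3.0uM final.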

Measured: Potency

Chain of Progesterone receptor (Homo sapiens) (P06401 whole entry, looked up): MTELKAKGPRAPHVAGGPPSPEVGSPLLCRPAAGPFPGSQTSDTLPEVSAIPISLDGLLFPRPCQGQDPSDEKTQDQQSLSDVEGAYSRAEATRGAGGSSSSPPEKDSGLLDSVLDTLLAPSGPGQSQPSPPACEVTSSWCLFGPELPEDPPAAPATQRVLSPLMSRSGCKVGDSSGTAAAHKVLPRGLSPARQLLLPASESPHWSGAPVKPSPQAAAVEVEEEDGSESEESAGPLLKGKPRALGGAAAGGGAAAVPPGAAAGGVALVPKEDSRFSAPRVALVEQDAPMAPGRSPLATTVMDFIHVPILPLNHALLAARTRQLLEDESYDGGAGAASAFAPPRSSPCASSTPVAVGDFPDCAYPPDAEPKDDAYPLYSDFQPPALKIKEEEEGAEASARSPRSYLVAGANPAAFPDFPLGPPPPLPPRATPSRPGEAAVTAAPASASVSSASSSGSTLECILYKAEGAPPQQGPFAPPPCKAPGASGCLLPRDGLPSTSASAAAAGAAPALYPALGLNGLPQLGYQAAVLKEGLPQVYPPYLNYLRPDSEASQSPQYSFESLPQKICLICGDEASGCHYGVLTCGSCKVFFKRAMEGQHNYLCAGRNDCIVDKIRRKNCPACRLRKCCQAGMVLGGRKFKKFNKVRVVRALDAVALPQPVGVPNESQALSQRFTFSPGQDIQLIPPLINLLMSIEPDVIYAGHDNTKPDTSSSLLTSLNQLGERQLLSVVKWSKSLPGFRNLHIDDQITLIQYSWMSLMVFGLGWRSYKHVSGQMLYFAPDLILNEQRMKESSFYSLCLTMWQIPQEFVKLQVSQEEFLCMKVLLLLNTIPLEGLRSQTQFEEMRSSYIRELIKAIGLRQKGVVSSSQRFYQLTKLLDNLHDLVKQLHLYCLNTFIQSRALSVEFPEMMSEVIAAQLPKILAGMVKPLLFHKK
Chain of Thyrotropin receptor (Homo sapiens) (P16473 whole entry, looked up): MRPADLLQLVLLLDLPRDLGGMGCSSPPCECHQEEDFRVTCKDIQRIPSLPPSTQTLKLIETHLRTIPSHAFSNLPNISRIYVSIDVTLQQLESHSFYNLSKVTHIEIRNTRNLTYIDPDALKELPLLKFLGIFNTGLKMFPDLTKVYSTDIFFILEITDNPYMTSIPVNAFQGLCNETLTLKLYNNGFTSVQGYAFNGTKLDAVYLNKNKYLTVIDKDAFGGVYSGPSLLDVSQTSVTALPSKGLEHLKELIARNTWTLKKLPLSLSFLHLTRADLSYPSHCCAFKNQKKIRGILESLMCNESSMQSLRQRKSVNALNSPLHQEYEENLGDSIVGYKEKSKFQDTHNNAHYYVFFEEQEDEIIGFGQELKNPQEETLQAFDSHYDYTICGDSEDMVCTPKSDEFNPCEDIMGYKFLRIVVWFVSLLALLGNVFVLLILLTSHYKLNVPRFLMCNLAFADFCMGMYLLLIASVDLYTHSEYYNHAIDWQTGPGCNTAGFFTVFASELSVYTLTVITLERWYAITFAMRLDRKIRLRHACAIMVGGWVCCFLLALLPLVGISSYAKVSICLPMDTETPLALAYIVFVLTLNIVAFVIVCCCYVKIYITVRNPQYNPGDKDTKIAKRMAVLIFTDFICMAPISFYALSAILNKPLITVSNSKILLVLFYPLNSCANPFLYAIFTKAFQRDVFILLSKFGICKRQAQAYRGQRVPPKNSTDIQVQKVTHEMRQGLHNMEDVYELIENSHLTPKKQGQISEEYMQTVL
Chain of Estrogen receptor beta (Homo sapiens) (Q92731 whole entry, looked up): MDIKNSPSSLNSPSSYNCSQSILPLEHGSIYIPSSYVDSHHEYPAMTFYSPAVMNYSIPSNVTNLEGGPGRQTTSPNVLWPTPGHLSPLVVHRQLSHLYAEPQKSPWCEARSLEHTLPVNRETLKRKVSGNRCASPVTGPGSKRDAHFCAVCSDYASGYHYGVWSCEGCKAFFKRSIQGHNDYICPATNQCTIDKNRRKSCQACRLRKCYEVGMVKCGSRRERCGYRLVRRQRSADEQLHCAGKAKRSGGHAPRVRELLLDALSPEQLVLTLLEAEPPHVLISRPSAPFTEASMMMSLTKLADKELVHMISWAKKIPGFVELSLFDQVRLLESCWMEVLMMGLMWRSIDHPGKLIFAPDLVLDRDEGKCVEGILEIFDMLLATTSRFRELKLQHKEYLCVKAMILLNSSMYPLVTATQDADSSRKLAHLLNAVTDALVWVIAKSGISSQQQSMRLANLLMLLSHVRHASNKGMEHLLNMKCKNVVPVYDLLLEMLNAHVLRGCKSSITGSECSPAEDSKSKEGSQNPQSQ
Chain of Estrogen receptor (Homo sapiens) (P03372 whole entry, looked up): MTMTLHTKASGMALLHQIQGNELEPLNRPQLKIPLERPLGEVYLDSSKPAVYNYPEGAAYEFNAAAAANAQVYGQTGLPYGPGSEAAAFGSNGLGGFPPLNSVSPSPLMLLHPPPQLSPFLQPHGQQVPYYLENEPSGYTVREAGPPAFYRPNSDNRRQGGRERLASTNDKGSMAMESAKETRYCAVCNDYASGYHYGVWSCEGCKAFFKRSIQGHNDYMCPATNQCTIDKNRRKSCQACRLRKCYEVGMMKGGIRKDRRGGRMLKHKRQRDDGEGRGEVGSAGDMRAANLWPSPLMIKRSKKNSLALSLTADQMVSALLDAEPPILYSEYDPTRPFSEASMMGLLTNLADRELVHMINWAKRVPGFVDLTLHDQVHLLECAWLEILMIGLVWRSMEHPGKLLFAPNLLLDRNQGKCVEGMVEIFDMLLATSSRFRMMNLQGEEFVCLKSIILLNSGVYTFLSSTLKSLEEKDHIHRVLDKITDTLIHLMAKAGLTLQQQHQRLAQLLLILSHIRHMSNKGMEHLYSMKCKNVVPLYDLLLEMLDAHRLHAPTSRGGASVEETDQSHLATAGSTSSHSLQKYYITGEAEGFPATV
Chain of Thyrotropin-releasing hormone receptor (Homo sapiens) (P34981 whole entry, looked up): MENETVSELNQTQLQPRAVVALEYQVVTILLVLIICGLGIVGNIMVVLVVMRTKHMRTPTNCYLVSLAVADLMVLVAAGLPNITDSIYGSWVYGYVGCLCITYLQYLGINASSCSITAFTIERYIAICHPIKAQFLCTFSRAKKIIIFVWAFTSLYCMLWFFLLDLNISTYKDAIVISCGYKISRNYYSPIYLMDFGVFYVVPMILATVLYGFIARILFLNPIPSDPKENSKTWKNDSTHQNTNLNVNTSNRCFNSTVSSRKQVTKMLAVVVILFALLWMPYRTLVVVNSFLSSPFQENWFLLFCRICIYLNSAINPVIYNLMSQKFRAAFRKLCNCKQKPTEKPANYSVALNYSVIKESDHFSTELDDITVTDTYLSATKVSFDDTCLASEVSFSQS
Chain of Androgen receptor (Homo sapiens) (P10275 whole entry, looked up): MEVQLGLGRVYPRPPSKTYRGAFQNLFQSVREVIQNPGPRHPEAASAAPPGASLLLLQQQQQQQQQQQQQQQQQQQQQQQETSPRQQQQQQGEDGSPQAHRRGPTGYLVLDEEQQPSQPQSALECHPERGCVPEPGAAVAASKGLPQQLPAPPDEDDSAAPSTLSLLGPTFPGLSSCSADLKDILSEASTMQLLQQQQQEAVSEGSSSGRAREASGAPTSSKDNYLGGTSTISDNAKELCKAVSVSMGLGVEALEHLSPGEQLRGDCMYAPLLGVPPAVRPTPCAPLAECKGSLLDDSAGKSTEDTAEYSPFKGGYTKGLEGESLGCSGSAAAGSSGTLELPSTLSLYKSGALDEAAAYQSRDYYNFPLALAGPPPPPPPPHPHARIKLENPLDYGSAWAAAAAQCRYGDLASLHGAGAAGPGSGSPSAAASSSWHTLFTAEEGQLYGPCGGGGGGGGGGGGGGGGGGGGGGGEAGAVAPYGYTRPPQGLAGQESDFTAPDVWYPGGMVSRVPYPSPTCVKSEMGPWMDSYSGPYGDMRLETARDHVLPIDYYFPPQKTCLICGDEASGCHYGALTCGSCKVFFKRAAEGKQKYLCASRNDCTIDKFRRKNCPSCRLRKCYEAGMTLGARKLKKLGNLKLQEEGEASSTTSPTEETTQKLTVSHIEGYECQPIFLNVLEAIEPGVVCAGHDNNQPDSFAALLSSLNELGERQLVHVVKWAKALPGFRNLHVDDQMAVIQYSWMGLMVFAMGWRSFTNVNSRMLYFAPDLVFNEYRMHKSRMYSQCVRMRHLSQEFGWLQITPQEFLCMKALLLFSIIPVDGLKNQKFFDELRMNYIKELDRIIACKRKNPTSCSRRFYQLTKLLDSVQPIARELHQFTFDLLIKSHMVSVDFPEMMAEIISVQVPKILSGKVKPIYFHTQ

O=C(O)C(O)[C@H](O)[C@@H](O)[C@H](O)[C@H](O)CO (some centres not stated)
inactive: [1] | [2] | [3] | [4] | [5] | [6] | [7] | [8] | [9] | [11] | [12] | [13]
active: [10] 49.1 µM

CCCCCCCCCCCCCCC
inactive: [1] | [2] | [3] | [14] | [4] | [15] | [6] | [7] | [8] | [16] | [17] | [10] | [11] | [12] | [13] | [18]

COc1ccc(COC=O)cc1
inactive: [1] | [2] | [3] | [4] | [19] | [15] | [5] | [6] | [7] | [8] | [16] | [9] | [17] | [10] | [11] | [12] | [13] | [18]

CC1=CCC2C(C1)C2(C)C (configuration not stated)
active: [2] 17.2 µM
inactive: [1] | [3] | [4] | [19] | [20] | [5] | [6] | [7] | [8] | [16] | [9] | [17] | [11] | [12] | [13]

O=C(O)/C=C/c1ccc(/C=C/C(=O)O)cc1
inactive: [1] | [2] | [3] | [4] | [19] | [15] | [8] | [16] | [9] | [17] | [11] | [13] | [18]

CC(C)(C)C(=O)/C=C/c1ccc(Cl)cc1
inactive: [1] | [2] | [3] | [4] | [15] | [5] | [6] | [7] | [8] | [16] | [9] | [17] | [11] | [12] | [13] | [18]

CC(=O)N[C@@H](CCC(N)=O)C(=O)O
inactive: [1] | [2] | [3] | [14] | [4] | [15] | [5] | [8] | [16] | [9] | [17] | [10] | [11] | [12] | [13] | [18]

C=C(C)C(=O)NCCCN(C)C
inactive: [1] | [2] | [3] | [14] | [4] | [19] | [15] | [8] | [16] | [17] | [11] | [12] | [13] | [18]
